55 molecules from PubChem BioAssay AID624169 (The Scripps Research Institute Molecular Screening Center, 2012) can be followed below.

The structures appear in SMILES notation. The whole screen tested about 360,000 compounds, of which about 2,400 (0.67%) were called active. The list comes from a sample in which actives are over-represented; it also holds similar structures and randomly drawn compounds. Values without a mark were called inactive.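 The calls were made as follows: active = activation above a run cutoff, the mean activation of all tested compounds plus 3 SD (cut at about 14% in these data); inactive = the rest.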

In this experiment the target is 5-hydroxytryptamine receptor 2A (Mus musculus) (UniProt P35363). Nature of the experiment: mouse Htr2a agonists via beta-arrestin recruitment, primary screen, cell-based, luminescence (AID 624169).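 Also: 0% = plate median of compound wells and 100% = 30 µM serotonin.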 The following applies: CHO-K1 mHTR2A beta-arrestin complementation, at 7.6 µM, stronger effect = higher value, percent of 30 µM serotonin response. A general note: Activated receptors often draw arrestin, which recruitment assays turn into a signal.
Sequence of 5-hydroxytryptamine receptor 2A (Mus musculus) (P35363 whole entry, looked up): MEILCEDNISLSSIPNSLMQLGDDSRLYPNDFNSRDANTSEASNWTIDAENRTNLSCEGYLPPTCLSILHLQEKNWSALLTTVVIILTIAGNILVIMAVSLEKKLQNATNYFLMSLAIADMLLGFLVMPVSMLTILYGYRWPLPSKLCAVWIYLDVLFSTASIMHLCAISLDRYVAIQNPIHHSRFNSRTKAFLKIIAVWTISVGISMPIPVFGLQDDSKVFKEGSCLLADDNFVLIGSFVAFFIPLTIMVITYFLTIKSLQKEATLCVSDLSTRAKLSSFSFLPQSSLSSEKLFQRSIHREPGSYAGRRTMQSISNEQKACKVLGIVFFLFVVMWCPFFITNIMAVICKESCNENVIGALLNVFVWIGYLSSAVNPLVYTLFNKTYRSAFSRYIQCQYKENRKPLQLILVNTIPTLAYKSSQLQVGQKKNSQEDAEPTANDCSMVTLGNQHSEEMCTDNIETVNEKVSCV
Take `Fc1ccc2[nH]c3c(N4CCSCC4)ncnc3c2c1`: the activation was 16.4% (active).
Take `Cc1ccc(S(=O)(=O)/N=C(\N)c2ccc(F)cc2)cc1`: the activation is 0.59%.
Under `CCCNC(=O)CCn1nc(-c2ccccc2)c2ccccc2c1=O` stands 5.25%; under `C/C(=N/NC(=O)c1ccc(Br)o1)c1ccc(C)o1`, 0.28%.
Under `CCOC(=O)C1CCN(C(=O)C2CCCN(S(=O)(=O)c3ccc(OC)c(Cl)c3)C2)CC1` (stereo not given) stands -2.55%.
The result for `O=C(Cc1ccccc1Cl)N1CCOCC1` reads -3.57%; that for `CCOC(=O)c1ccc(NC(=O)Cn2cnc3cc(C)c(C)cc32)cc1`, 17.4% (active).
With `CCN(CC(=O)Nc1ccccc1OC)C(=O)Cn1cnc2ccccc2c1=O`, the activation was 2.03%.
The result for `CCOCCCNC(=O)Cc1cc(=O)[nH]c(=O)[nH]1` reads 20.9% (active).
Under `O=S1(=O)CC(N2CCN(Cc3ccccc3F)CC2)CN1Cc1cn(Cc2ccccc2)nn1` (stereo not given) stands 0.73%; under `N#CC1=C(SCc2ccc(C#N)cc2)N=C(N)C(c2nc(-c3ccccc3)cs2)C12CCCCC2` (stereo not given), -0.07%.
For `Cc1nc2ccc(NC(=O)C3CCCCC3)cc2s1`, the activation is 5.67%.
Under `Cc1ccccc1NC(=O)C1CCN(C(=O)NC2CCCCC2)CC1` stands -2.36%; under `Cc1noc(C)c1S(=O)(=O)N(CC(=O)NCc1ccc(Cl)cc1)c1ccc2c(c1)OCO2`, 10.9%; under `COc1cccc(C(=O)n2ccc(-c3cccs3)n2)c1`, 2.87%.
The result for `O=C(NCc1ccco1)c1cccn2c(=O)c3c4c(sc3nc12)CCCC4` reads 19.5% (active); that for `COc1ccccc1N1CC(C(=O)NCCN2C(=O)S/C(=C\c3cccnc3)C2=O)CC1=O` (stereo not given), -0.83%; that for `COCCN(C(=O)c1ccccc1F)c1c(N)n(Cc2ccccc2)c(=O)[nH]c1=O`, -0.11%.
Under `CC(C)(C)SCCSC1=CC(=O)CC(c2ccccc2)C1` (stereo not given) stands -1.98%; under `C/C(CC(=O)NCc1ccc(Cl)cc1)=N\NC(=O)COc1ccc(C)cc1Br`, -5.06%.
As to `O=C(CCCN1C(=O)c2cccc3cccc(c23)C1=O)N1CCN(Cc2ccc3c(c2)OCO3)CC1`, the activation was -3.63%.
As for `CC1=C(C(=O)N2CCOCC2)CC(CC(=O)NCC2CCCCC2)C(=O)N1Cc1ccc(F)cc1` (stereo not given), the activation was 0.51%.
The result for `O=C1CC(c2cccc(Cl)c2)CC(O)=C1C=Nc1ccccc1` (stereo not given) reads 20.8% (active).
Under `CCN(CCCNC(=O)CCn1c(=O)[nH]c2ccsc2c1=O)c1ccccc1` stands 2.47%; under `Cc1ccccc1C(=O)N1CCC(C(=O)Oc2ccc(C#N)cc2)CC1`, -3.91%; under `CCc1ccc(OCC(=O)N(Cc2ccccc2)C2CCS(=O)(=O)C2)cc1` (stereo not given), -6.02%.
The result for `O=C(Cc1cccs1)NCc1cccc(C(F)(F)F)c1` reads -6.31%; that for `COC(=O)c1ccc(S(=O)(=O)N2CCC(c3nc4ccccc4o3)CC2)cc1`, 2.01%.
`Cc1ccc2nc(-c3ccncc3)cc(C(=O)Nc3ccncc3)c2c1`: the activation is 14.5% (active).
Under `CCCCn1c(SCC(=O)N2CCCC2=O)nc2cc(S(N)(=O)=O)ccc21` stands 0%.
As for `O=C(COC(=O)c1cc(S(=O)(=O)N2CCOCC2)ccc1F)NC1CC1`, the activation is 20.8% (active).
Consider `Cc1ccc(S(=O)(=O)NCc2ccc(C(=O)NC3CCC(C)CC3)cc2)cc1` (stereo not given), for which the activation was -3.68%.
The result for `COC(=O)c1ccc(CN2C(=O)C(Cc3ccccc3)ON=C2c2ncccc2C)o1` (stereo not given) reads 0.18%; that for `CCc1cc(C(c2ccccc2OC)N2CCOCC2)c(NC(=O)c2ccccc2)s1` (stereo not given), -2.8%; that for `COc1ccc(C(=O)COC(=O)c2ccc3ccccc3n2)cc1`, -0.68%.
The result for `O=C(Cc1ccccc1)n1nc(-c2ccccc2)nc1NCc1ccco1` reads 17.4% (active).
Under `COc1cc(NC(=O)C2CCN(c3cnccn3)CC2)cc(OC)c1` stands -2.92%; under `COCCN(CCOC)S(=O)(=O)NC[C@H]1O[C@@H](n2cnc3c(N)ncnc32)[C@H](O)[C@@H]1O`, 4.4%.
As for `C[C@H](O)[C@@H]1C(=O)N2CCc3ccc(N4CCOCC4)cc3[C@@H]2C[C@@H]1N(C)C(=O)C(C)(C)C`, the activation is 9.06%.
On to `Cc1ccc(C(=O)OCC(=O)N2CCCCCC2)cc1S(=O)(=O)N1CCOCC1`, for which the activation was 4.82%.
The result for `CC(C)CC1C(=O)N(Cc2cn(Cc3ccco3)nn2)CCS(=O)(=O)N1Cc1ccc(-c2ccc(Cl)c(Cl)c2)cc1` (stereo not given) reads -3.53%; that for `CCc1nc2c(OCCc3cccc(OC)c3)cccn2c1N(C)C(=O)c1ccc(C)cc1`, -1.71%.
Regarding `O=C(Nc1nnc([C@H]2C[C@H](O)[C@@H](CO)O2)s1)c1cccc(Cl)c1`, the activation is 5.77%.
Under `Cc1ccc(S(=O)(=O)N[C@H]2CCC[C@@H]2O)cc1` stands 0.49%; under `Cn1cccc1C(=O)OCC(=O)c1ccc(Br)s1`, -5.88%.
The result for `Cc1cccc(CN2CCN(C3CN(Cc4cn(Cc5cc(C)cc(C)c5)nn4)S(=O)(=O)C3)CC2)c1` (stereo not given) reads 19.3% (active); that for `CC(=O)Nc1cc(-c2ccccc2F)cn2c(-c3cccc(C(F)(F)F)c3)cnc12`, 1.96%.
Under `O=C(COc1ccc2c(c1)CCC2)N1CCN(c2ccc(F)cc2)CC1` stands -4.42%; under `CCSCc1nc(N)nc(NCCc2ccccc2)n1`, -1.03%; under `CCCN(CCc1ccccc1)C1CCc2c(O)cccc2C1` (stereo not given), 50.6% (active).
As for `CCn1c(SCC(=O)N2CCCC2=O)nc2ccccc21`, the activation was 15.3% (active).
The result for `O=C(C[C@H]1C[C@@H]2c3cc(NC(=O)C4CCC4)ccc3O[C@@H]2[C@H](CO)O1)NC1CCCCC1` reads -0.85%.
`CC(=O)OCCOCn1cnn2c(=O)c(Br)c(C)nc12`: the activation is 1.26%.
For `CCCNS(=O)(=O)c1ccc(CCC(=O)N2CCCC2)cc1`, the activation is 0.26%.
Under `CCn1cc(-c2cc(C(=O)O)on2)c(C)n1` stands 0.66%.
